According to PubChem BioAssay (NCI):
Values joined by “and” are separate entries in the source; they are usually repeats but may differ in a detail not shown here. Equal values may be shown once. The panel holds about 79,000 compounds, 15% with a hit somewhere; the sample as a whole holds those more often. A number with no mark means an inactive call. Active and inactive are the calls of the source. Cut-off read from the data, not from the text of the source: active = growth inhibition above about 70%; inactive = the rest.

Test: NCI Yeast Anticancer Drug Screen. Data for the cln2 rad14 strain (AID 165);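 note: 0% = growth equal to vehicle treated cultures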
Conditions: S. cerevisiae cln2 rad14 strain, at 50.0 µM, hits give high values
Summary of the method: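 Strain: cln2 rad14 yeast, altered in cell cycle control and DNA damage repair. Read-out: growth inhibition vs vehicle.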

Structure (SMILES)	growth inhibition
COc1cc(CSc2ccc(O)cc2)cc(OC)c1OC	50%
CC(C)N(CC(=O)c1ccc2cc(Cl)c3ccccc3c2c1)C(C)C	98.2% (active)
Cc1c(N2CCCC2)cc2c(c1NC(=O)c1ccccc1Cl)C(C)(C)CC2(C)C	79.3% (active)
CNc1ccc([N+](=O)[O-])cc1	22.9%
CC(C)(C)OC(=O)c1ccc(NCC2=C(Br)C(=O)C=CC2=O)cc1	89.1% (active)
CCN(CC)CCNc1ccc(C)c2oc3ccc(O)cc3c(=O)c12	25.1%
CSc1ccccc1C(=O)O	-32.9% and -15.8% and 17.3%
CCS(=O)(=O)c1ccc(NC(=O)OC2CCCCCCC2)cc1	88.8% (active)
Cc1cc2c(c3c1C(=O)CC3)C(C)(C)CC2(C)C	-4.5%
OC(c1ccccc1)C(O)c1ccccc1 (stereo not given)	-9.15% and -19.2% and 9.15%
Cc1ccc(S(=O)(=O)OCC(O)C(O)COS(=O)(=O)c2ccc(C)cc2)cc1 (stereo not given)	11.1% and -21.9% and -13.5%
O=C(O)/C=C\c1cc2ccccc2c2ccccc12	98.3% (active)
CC[N+](C)(CC)CCC[n+]1c(-c2ccccc2)c2cc(N)ccc2c2ccc(N)cc21	24.9%
Cn1nc2c(c(Cl)c1=O)Nc1ccccc1O2	23.1%
COC(=O)CSc1nc2[nH]c(SC)c(C(N)=O)c2c(=O)n1-c1ccccc1	46.2%
O=S(=O)(Nc1ccc(Cl)cc1)c1ccccc1	20.9%
COc1ccc(C(=O)Nc2ccc(Cl)cc2)cc1	44.2%
CC(=O)OC1COC(SC(=N)N)C(OC(C)=O)C1OC(C)=O (stereo not given)	19.6% and -30.5% and -41.8%
C=CCOC(=O)CCC(=O)N(CC)CC	72.5% (active)
N#CCC(=O)N/N=C(/CC1(O)C(=O)Nc2c(Cl)cc(Cl)cc21)c1ccccc1 (stereo not given)	-20%
CCCCOC(=O)c1cnc[nH]c1=O	10.4%
COC1OC2COC(c3ccccc3)OC2C(O)C1O (stereo not given)	-29.2% and -46% and -45.3%
N#Cc1ccccc1[N+](=O)[O-]	0.35%
CCCCOC(=O)c1ccc(O)c(OC)c1	-43.9%

Test: NCI Yeast Anticancer Drug Screen. Data for the bub3 strain (AID 167)
Conditions: S. cerevisiae bub3 mutant strain, at 5.0 µM (retest, dose inferred, filed as 0.5), hits give high values
Summary of the method: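 In this screen, a yeast mutant lacking normal mitotic checkpoint function is challenged with compound. Relative growth versus vehicle gives the inhibition value.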

Structure (SMILES)	growth inhibition
CC(=O)OC(OC(C)=O)c1ccc2ccc3cccc4ccc1c2c34	-17%
C[N+]1=C(/C=C\c2ccc(O)c3ccccc23)C(C)(C)c2ccccc21	15%
CCCCC(O)CCCC	43%
Nc1ccc(O)c2ccccc12	7%
O=C1CCC(Cc2ccc(C(F)(F)F)cc2)C(=O)N1 (stereo not given)	-2%
CCCCCCCC[N+](C)(C)Cc1ccc(C[N+](C)(C)CCCCCCCC)cc1	2%
CC(C)(N)COB(c1ccccc1)c1ccccc1	-4%
CCCCC(Oc1cc(C(C)(C)C)c(O)c(C(C)(C)C)c1)C(=O)O (stereo not given)	3%
CCCCCCCCN(CCCCCCCC)Cc1ccc(Br)cc1	96% (active)
CCc1cc2c(c3c1C(=O)CC3)C(C)(C)CCC2	12%
FC(F)(F)c1ccc(Cl)c(NC(=S)SC2CCCCC2)c1	0%
NC(N)=Nc1ccc(Cc2ccc(N=C(N)N)cc2)cc1	3%
Nc1ccc(-c2cccc(-c3ccccc3)c2)cc1	-15%
COc1cc(CSc2ccc(O)cc2)cc(OC)c1OC	-13%
CC(C)N(CC(=O)c1ccc2cc(Cl)c3ccccc3c2c1)C(C)C	32%
Cc1c(N2CCCC2)cc2c(c1NC(=O)c1ccccc1Cl)C(C)(C)CC2(C)C	10%

Structure (SMILES)	growth inhibition
CNc1ccc([N+](=O)[O-])cc1	-1%
CC(C)(C)OC(=O)c1ccc(NCC2=C(Br)C(=O)C=CC2=O)cc1	0%
CCN(CC)CCNc1ccc(C)c2oc3ccc(O)cc3c(=O)c12	-4%
CCS(=O)(=O)c1ccc(NC(=O)OC2CCCCCCC2)cc1	6%
Cc1cc2c(c3c1C(=O)CC3)C(C)(C)CC2(C)C	25%
O=C(O)/C=C\c1cc2ccccc2c2ccccc12	8%
CC[N+](C)(CC)CCC[n+]1c(-c2ccccc2)c2cc(N)ccc2c2ccc(N)cc21	-7%
Cn1nc2c(c(Cl)c1=O)Nc1ccccc1O2	-45%
COC(=O)CSc1nc2[nH]c(SC)c(C(N)=O)c2c(=O)n1-c1ccccc1	18%
O=S(=O)(Nc1ccc(Cl)cc1)c1ccccc1	-8%
COc1ccc(C(=O)Nc2ccc(Cl)cc2)cc1	-14%
C=CCOC(=O)CCC(=O)N(CC)CC	-2%
N#CCC(=O)N/N=C(/CC1(O)C(=O)Nc2c(Cl)cc(Cl)cc21)c1ccccc1 (stereo not given)	3%
CCCCOC(=O)c1cnc[nH]c1=O	-5%
CCCCOC(=O)c1ccc(O)c(OC)c1	85% (active)
